# Rows were chosen to be rich in hits. Some 19% of all compounds tested hit in one or more screens of this group.
# IL-1B inflam inh – inhibitors of inflammasome signaling (IL-1 beta secretion) | THP-1 LPS/ATP IL-1B secretion, AlphaLISA, 16 h; stronger effect = lower value | activity change, % at 57.5 µM | 4.7% of 360,000 active | AID 743279; in the data active = activity change below about -50%; inconclusive = mostly about -30% to -49%
#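 Secreted IL-1B measured by AlphaLISA bead assay after 16 h compound exposure of THP-1 cells; compounds (final up to 57.5 uM) added 1 h before LPS (250 ng/mL) and ATP (1.25 mM) stimulation; lower signal means less secretion.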
# TDP1 cell noCPT – qHTS for Inhibitors of human tyrosyl-DNA phosphodiesterase 1 (TDP1): qHTS in cells in absence of CPT. AID 686978, 2013. DT40 Tdp1-/- hTDP1 cells, no CPT, ATP luminescence, 48 h. 15% of 420,000 active. Potency, µM (series often up to 46.2 µM), for inactives: at the top dose activity change, negative = growth inhibition, most hits filed as inhibitors; also: potency is read from the fitted curve at half-maximal effect; nearly all actives have a fitted effect of over 55% in size
#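 Luminescent ATP content (CellTiter-Glo) served as the growth readout. Knockout chicken DT40 cells expressing human TDP1 were exposed to compounds without camptothecin for a minimum 48 hr at 37 °C.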
# HT1080-NT tox – kills 2HG-producing HT-1080-NT fibrosarcoma cells; HT-1080-NT fibrosarcoma viability, CellTiter-Glo ATP luminescence, 48 h; Potency, µM (series often up to 46.1 µM), for the others: top-dose activity, negative = less viability, most hits filed as cytotoxic; 1.6% of 360,000 active; AID 686970;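 also: NT is the 2HG producing partner of a matched IDH1 knockdown line; potency is read from the fitted curve at half-maximal effect; 0% = DMSO-treated cells and -100% = media-only wells without cells; nearly all actives have a fitted effect of over 55% in size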
#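 750 cells/well, RPMI + 5% FBS; 2 h settle, compound pin-transfer, 48 h at 37 degrees C. CellTiter-Glo 10 min RT, luminescence. Normalized to DMSO and media-only wells.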
# uPA surface inh – cell surface uPA generation inhibition. cell surface uPA generation assay, qHTS. Potency, µM (titrated, usually from 38.3 µM), for inactives: at the highest dose activity change, negative = inhibition, hits mostly inhibitors. 0.31% of 330,000 active. AID 540303; active = well fitted inhibition curve with a large enough effect; inconclusive = small, poorly fitted or top-dose-only effect; inactive = no such curve, though single readings can be large or run the other way; tested in mouse RAW 264.7 cells; also: potency is read from the fitted curve at half-maximal effect; nearly all actives have a fitted effect of over 55% in size
# HT1080 IDH1KD tx – HT-1080 IDH1 knockdown cell toxicity (counter line). 2% of 360,000 active. HT-1080 IDH1 knockdown viability, ATP luminescence, 48 h. Potency, µM (top dose mostly 46.1 µM), for the others: at the top dose activity, negative = toxicity, hits mostly cytotoxic;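 also: potency is read from the fitted curve at half-maximal effect; 0% = DMSO wells and -100% = cell-free medium wells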
#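 Luminescent ATP read-out (CellTiter-Glo, 10 min at room temperature) after 48 h compound exposure at 37 °C gave viability of IDH1-knockdown HT-1080 cells. Activity was normalised to DMSO and cell-free wells, then fitted as concentration-response curves.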
# DT40 TDP1 CPT – DT40-hTDP1 cell growth loss with CPT; chicken DT40 Tdp1-/-;hTDP1 cells + 20 nM CPT, ATP luminescence, 48 h; Potency, µM (titrated, usually from 46.2 µM), inactives show at the top dose activity change, negative = growth inhibition, actives largely listed as inhibitors; 12% of 420,000 active; also: potency is read from the fitted curve at half-maximal effect; nearly all actives have a fitted effect of over 55% in size
#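 Chicken DT40 Tdp1-/- cells stably complemented with human TDP1 were seeded at 400 cells/well in medium containing 20 nM camptothecin, exposed to pin-transferred compounds, and grown at 37 °C for at least 48 hr. Viability was read as ATP luminescence.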
# The depositor's hits bear a star; i = inactive; ? = inconclusive; . = no result shown. Unless noted, calls follow the shape of the dose curve; as a rule, active = well fitted curve in the direction sought with a large enough effect; inconclusive = small, poorly fitted or top-dose-only effect, or another doubt; inactive = no such curve, though single readings can be large; an effect the other way counts as inactive or inconclusive. Unless noted, % is scaled to controls: 0 for no effect and ±100 for the full control effect.
SMILES,IL-1B inflam inh,TDP1 cell noCPT,HT1080-NT tox,uPA surface inh,HT1080 IDH1KD tx,DT40 TDP1 CPT
CCCCNC(=O)c1sc2ncccc2c1-n1cccc1,.,-28.3%,.,.,.,11.6µM*
CC(C)(C)c1ccc(C(=O)C2CCCN(C(=O)c3ccccn3)C2)cc1 (stereo not drawn),0.0,?,-1.1%,-25.1%,-10.5%,9.2µM*
Cc1ccc(-c2csc3ncnc(N4CCN(C)CC4)c23)cc1C,-14.8,11.6µM*,-4.5%,6.0%,-5.3%,?
CC(=O)Nc1ccc(S(=O)(=O)N(C)c2ccccc2)cc1,21.4,-5.9%,11.2%,.,-8.1%,-8.0%
COCc1cc(C)nc2sc(C(=O)NN)c(-n3cccc3)c12,39.3,-29.4%,-1.9%,-3.6%,-9.9%,-5.4%
CCOC(=O)C1=C(C)N(c2ccc(C)c(C)c2)C(=O)/C1=C\c1ccco1,-4.4,?,2.0%,.,-20.5%,-7.3%
CC(C)NC(=O)C1CCN(C(=O)N2CC(C)Oc3ccccc32)CC1 (stereo not drawn),.,-8.1%,.,.,.,9.9%
CC(Cc1ccccn1)NC(=O)c1ccc(OC2CCN(CCc3ccccc3)CC2)cc1 (stereo not drawn),i,?,-12.0%,-1.1%,-10.3%,18.4µM*
CC1CN(C2CCCCC2)C(=O)NC1=O (stereo not drawn),26.0,-8.5%,21.3%,-0.1%,21.7%,-0.5%
O=C(CCN1C(=O)[C@@H]2Cc3ccccc3CN2C1=O)NCc1ccccc1Cl,15.3,4.7%,17.8%,-10.0%,5.4%,-7.3%
CCOC(=O)CN1C(=O)C(CC)Oc2ccccc21 (stereo not drawn),-0.1,-17.6%,10.2%,.,-3.4%,-1.9%
Cc1ccc(CN=c2c([N+](=O)[O-])nn(-c3ccc4c(c3)OCCO4)n2O)cc1,-26.2,23.1µM*,-7.6%,-12.4%,-9.3%,?
O=C(/C=C/c1ccccc1[N+](=O)[O-])N1CCCCC1,-5.0,16.5%,-0.3%,-4.8%,1.3%,?
CCCC(=O)N1CCN(c2ccc(NC(=S)NC(=O)c3cccc(C)c3)cc2)CC1,-64.8*,23.1µM*,-3.3%,-5.9%,-1.3%,?
O=C1/C(=C\c2ccc3ccccc3c2)CCCc2ccccc21,5.6,?,?,-7.5%,13µM*,?
O=C1C(Cc2cccc([N+](=O)[O-])c2)SC(=Nc2ccccc2)N1c1ccccc1 (stereo not drawn),16.7,-27.0%,-0.7%,0.8%,0.0%,-14.4%
CC(Sc1nnc2ccc3ccccc3n12)C(=O)Nc1ccc(Cl)cc1 (stereo not drawn),.,?,.,.,.,14.6µM*
C(=C\c1ccccc1)/CN1CCN(C(c2ccnc3ccccc23)c2nnnn2C2CCCCC2)CC1 (stereo not drawn),?,18.4µM*,?,.,?,23.1µM*
COc1ccc(-c2noc(-c3ccc(N4CCN(c5ccccc5OC)CC4)c([N+](=O)[O-])c3)n2)cc1,.,3.3%,.,.,.,1.5%
Cc1noc(C)c1C(=O)Nc1nc2ccc(S(C)(=O)=O)cc2s1,12.5,?,-17.2%,5.01µM*,0.6%,-17.2%
CCOc1cccc(/C=C(/C#N)c2nc3ccccc3[nH]2)c1OCC(=O)O,21.5,-3.9%,23.8%,-18.0%,15.0%,14.5%
CN1c2ccccc2C(O)=C(C(=S)Nc2ccccc2)S1(=O)=O,52.0,25.9µM*,-4.8%,-2.4%,-5.4%,18.4µM*
COCCNC(=O)CSc1cn(CC(=O)N2CCCCCC2)c2ccccc12,.,0.517µM*,.,.,.,?

# Bioassay records (PubChem BioAssay)
